# Out of some 310,000 compounds screened, about 14,000 (4.5%) showed an effect of 50% or more. The effect is printed as a negative number. Many of the other results were omitted from the sample, so strong results are more common in it than they were.
# Target: human ether-à-go-go-related gene (hERG) potassium channel (human, UniProt Q12809)
# Test: primary screen, population patch clamp on CHO cells stably expressing hERG; higher = less effect of the substance
# 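Note: peak tail current of the secondary pulse compared with the same well before compound.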
# Chain of human ether-à-go-go-related gene (hERG) potassium channel (Q12809 whole entry, looked up): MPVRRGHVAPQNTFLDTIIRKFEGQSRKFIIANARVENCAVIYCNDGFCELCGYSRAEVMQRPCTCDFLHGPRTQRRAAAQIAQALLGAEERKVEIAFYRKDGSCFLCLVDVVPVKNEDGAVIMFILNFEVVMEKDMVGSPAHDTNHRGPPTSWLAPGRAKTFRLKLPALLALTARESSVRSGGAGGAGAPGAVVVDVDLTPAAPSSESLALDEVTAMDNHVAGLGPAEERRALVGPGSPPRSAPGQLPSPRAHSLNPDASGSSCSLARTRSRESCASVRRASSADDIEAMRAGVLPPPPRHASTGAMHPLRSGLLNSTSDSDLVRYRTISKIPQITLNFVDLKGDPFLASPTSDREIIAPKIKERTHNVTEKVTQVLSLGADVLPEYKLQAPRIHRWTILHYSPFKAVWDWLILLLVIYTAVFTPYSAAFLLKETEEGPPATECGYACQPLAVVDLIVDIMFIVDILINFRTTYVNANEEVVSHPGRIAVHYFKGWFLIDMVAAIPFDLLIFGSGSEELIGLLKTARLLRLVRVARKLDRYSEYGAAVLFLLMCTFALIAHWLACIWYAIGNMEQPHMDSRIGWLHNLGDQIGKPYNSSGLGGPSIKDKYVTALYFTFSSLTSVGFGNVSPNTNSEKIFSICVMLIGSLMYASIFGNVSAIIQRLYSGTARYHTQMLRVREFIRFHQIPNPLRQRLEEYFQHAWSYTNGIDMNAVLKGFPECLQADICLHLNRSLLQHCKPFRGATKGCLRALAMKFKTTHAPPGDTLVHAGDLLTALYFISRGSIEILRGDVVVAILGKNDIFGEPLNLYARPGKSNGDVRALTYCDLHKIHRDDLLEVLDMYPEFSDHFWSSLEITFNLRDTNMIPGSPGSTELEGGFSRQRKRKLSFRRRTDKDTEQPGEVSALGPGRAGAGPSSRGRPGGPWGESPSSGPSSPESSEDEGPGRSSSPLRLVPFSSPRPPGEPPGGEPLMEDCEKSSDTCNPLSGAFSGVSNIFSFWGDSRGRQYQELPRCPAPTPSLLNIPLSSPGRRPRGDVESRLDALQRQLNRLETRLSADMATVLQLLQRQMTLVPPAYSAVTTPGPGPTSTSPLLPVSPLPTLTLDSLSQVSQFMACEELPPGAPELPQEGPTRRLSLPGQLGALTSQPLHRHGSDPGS
row,SMILES,"hERG current change (%, negative = inhibition) at 10uM [%]"
1,CCOc1ccc(-n2ccc(=O)c(C(=O)Nc3ccc(S(=O)(=O)Nc4ncccn4)cc3)n2)cc1,7.22
2,O=C(CN1CCC(n2nnc3cc(C(F)(F)F)ccc32)CC1)NNC(=O)c1ccco1,-24.6
3,O=C(C[n+]1cc(-c2ccccc2)n2c1CCCCC2)c1ccc(Br)cc1.[Br-],-52.7
4,O=C(Nc1cccnc1)/C(N=Nc1cccnc1)=C(\O)c1ccccc1,-53
5,Cl.c1ccc(Nc2nc(NCC3CCCO3)c3ccccc3n2)cc1 (stereo not shown),-31.2
6,COc1ccc2nc(SCC(=O)NCCc3ccccc3)[nH]c2c1,-21.6
7,Br.Cc1ccc(C(=O)C(c2ccccc2)N2Cc3ccccc3C2=N)cc1 (stereo not shown),-60.3
8,Cc1cc2c(cc1C)C(=O)NC(C)(C)C2,8.73
9,O=C(c1cccc(S(=O)(=O)N2CCCC2)c1)N1CCN(c2ccccc2F)CC1,-18.1
10,CCCN1Cc2cccc(C(=O)N3CCN(c4ccccc4)CC3)c2C1=O,6.02
11,CCOCc1[nH]c(=S)[nH]c(=O)c1Cc1ccc(OCC)cc1,9.49
12,O=C(c1cnc2n(c1=O)CCS2)N1CCN(c2ccc([N+](=O)[O-])cc2)CC1,-63
13,C=CCNCCCOc1ccc(Cl)cc1C(C)(C)C.O=C(O)C(=O)O,-60.8
14,Cl.O=C(O)CCN1CCOCC1,19.8
15,COc1ccc(/C=N/N2CCN(Cc3ccccc3)CC2)cc1,-2.63
16,Fc1ccc(NC(=S)N2CCCC2)cc1,-1.37
17,CC(NCCOc1ccccc1F)C(=O)Nc1ccc(S(N)(=O)=O)cc1 (stereo not shown),13.4
18,COc1ccc(CN2CCN(Cc3ccc(C)cc3)C(CCO)C2)cc1OC (stereo not shown),-54.3
19,C(=N\N1CCN(C2c3ccccc3-c3ccccc32)CC1)/c1cccnc1,2.63
20,COc1cc(OC)c(C2=NOC(C(=O)NCc3cccnc3)C2)cc1Cl (stereo not shown),13
21,O=C(COC(=O)/C=C/c1cccs1)NC(c1ccccc1)c1ccccc1,-2.53

row,SMILES,"hERG current change (%, negative = inhibition) at 10uM [%]"
1,Cc1cc(Nc2ccccc2)nc2cc(O)ccc12,-11.5
2,COc1ccc(NC(=O)c2ccco2)cc1NC(=O)c1ccccc1F,25.6
3,CCN(CC)CCCNC(=O)c1cc(Nc2ccc(OC)cc2OC)nc2ccccc12,-36.1
4,CC1(C)Cc2c(sc3c2c(=N)n(Cc2ccco2)c(=O)n3Cc2ccccc2)CO1,-12.5
5,O=C(O)c1ccc(Br)cn1,9.73
6,O=C(COc1ccc2c3c(c(=O)oc2c1)CCCC3)NC(Cc1ccc(Cl)cc1)C(=O)O (stereo not shown),5.92
7,O=C(c1ccccc1)C1CN(c2ccccc2)CC1c1ccc(Cl)cc1 (stereo not shown),27.1
8,CSc1ncc(CN2CCCC(C(=O)c3cccc(Cl)c3)C2)cn1 (stereo not shown),-47.1
9,Cc1ccc(CNC(=O)c2ccccc2NC(=O)CN2CC(C)OC(C)C2)cc1 (stereo not shown),-13.2
10,O=C(NCC1CCCN(C(=O)c2cc(Cl)ccc2F)C1)c1ccc(F)cc1 (stereo not shown),-6.65
11,O=C(/C=C/c1ccccc1[N+](=O)[O-])NCCCn1ccnc1,2.43
12,O=C(CSc1ncn[nH]1)Nc1ccc2c(c1)OCCO2,-26.9
13,CCOC(=O)c1sc2nc(C)nc(N3CCN(c4ncccn4)CC3)c2c1C,1.82
14,CCn1c2ccc(F)cc2c2nnc(SCCN3CCCCC3)nc21,-61
15,CCc1nn(CCCN2CCN(c3cccc(Cl)c3)CC2)c(=O)n1CCOc1ccccc1.Cl,-65
16,Cc1onc(-c2ccccc2Cl)c1C(=O)Nc1cccc(-c2cn3cccnc3n2)c1,-24.8
17,O=C1c2ccccc2S(=O)(=O)c2cc(C(=O)N3CCC(O)CC3)ccc21,6.7
18,CC(C)(C)c1ccc(C(=O)N2CCN(S(=O)(=O)c3ccc(Br)s3)CC2)cc1,1.21
19,O=C1C=C(Nc2cccc(Cl)c2)CC(c2ccco2)C1 (stereo not shown),-4.15
20,S=C(Nc1ccc(Br)cc1Cl)NN1CCOCC1,-8.03
21,CC(C)(C)c1ccc(C(=O)N2CCN(CCNC(=O)C(=O)Nc3ccc(F)cc3)CC2)cc1,-52.5

row,SMILES,"hERG current change (%, negative = inhibition) at 10uM [%]"
1,CCOC(=O)c1c(NC(=O)CSc2nccn2C)sc(C(=O)NC)c1C,-11.5
2,O=C1C2C3C=CC(C2C(=O)N1C1CCCCC1)C1C(=O)N(C2CCCCC2)C(=O)C31 (stereo not shown),14.7
3,Cc1nn2c(N3CCCC3)cc(C(C)C)nc2c1-c1ccccc1,3.92
4,CCc1ccccc1NC(=O)CCCN1C(=O)C2CC=CCC2C1=O (stereo not shown),12
5,CCC1CCCN1Cn1cnc2c([nH]c3ccc(OC)cc32)c1=O (stereo not shown),-62.6
6,CC(C)COC(=O)C(C#N)c1nc2ccccc2nc1N1CCN(Cc2ccccc2)CC1 (stereo not shown),-12
7,CCCN(CCC)C(=O)C1CCN(c2ccc(S(=O)(=O)N3CCOCC3)cc2[N+](=O)[O-])CC1,-22.4
8,COc1ccc(CN2CCCN(S(=O)(=O)c3ccc(Br)cc3)CC2)cc1,-74.4
9,Cc1ccc2nc3c(c(C(=O)O)c2c1)CCC3,2.29
10,COCCCN(C(=O)c1ccccc1F)c1nc(-c2ccc(OC)cc2)cs1,8.7
11,COc1ccc(CN(CCC(c2ccccc2)c2ccc(OC(C)C)cc2)C(=O)CCl)cc1OC (stereo not shown),-1.82
12,O=C(C[n+]1cc(Br)cc(Br)c1)c1ccccc1.[Br-],8.53
13,COc1ccccc1N1CCN(Cc2nc(N)nc(Nc3ccc(C)c(Cl)c3)n2)CC1,-75.5
14,CC1CCN(c2c(NCC3CCC(C(=O)NCCc4ccc(Cl)cc4)CC3)c(=O)c2=O)CC1 (stereo not shown),-3.81
15,CC(=O)N1c2ccccc2NC2=C(C(=O)CCC2)C1c1cccnc1 (stereo not shown),4.51
16,Cc1ccc(C(=O)c2cc3c(cc2N)OCCO3)cc1,-11.4
17,O=C(NCCSc1ccc(Cl)cc1)c1ccc(CN2CCOCC2)cc1,-58.5
18,Cc1ccc(-c2csc(NC(=O)c3ccc([N+](=O)[O-])o3)n2)cc1,6.85
19,COc1ccc(S(=O)(=O)NC(C)(C)C)cc1-c1nnc2c3ccccc3c(C)nn12,-5.05

# From paper PMC4336329 (PLoS ONE, 2015)
